In the supplement of paper PMC12494721:
Counter-ions that a name gives are not always drawn.

Tests used:
Settings in all cases: incubation time: 27 h, anaerobic, 37 °C;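 for the amine columns active = adjusted P below 0.05 in both replicates with a change the same way and a mean fold change under 0.8 or over 1.25; inactive = the rest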
[1] = system: Clostridium sporogenes DSM 1664; assay: growth (OD595) fold change vs plate DMSO controls (fold change (ratio)); higher = more growth
In short: (§1)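 Absorbance at 595 nm was read after shaking the anaerobic mGAM cultures, which had grown in 96-well plates for 27 h at 37 °C. After blank subtraction and background correction against 20 µM compound solutions in water, a calibration factor of 5 gave OD values. Growth is the fold change against the median of the plate's DMSO controls. Values are the mean of 2 biological replicates, with fold changes above 1.5 set to NA.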

Escherichia coli IAI1 [2] = assay: as above
In short: as §1

[3] = system: Klebsiella aerogenes DSM 30053; assay: as above
In short: as §1

[4] = system: Ruminococcus gnavus DSM 108212; assay: as above
In short: as §1

[5] = system: Klebsiella aerogenes DSM 30053; assay: fold change of Histamine concentration vs plate DMSO controls (fold change (ratio)); higher = more amine produced, active = hit call of the paper (significant change in both replicates, either direction)
In short: (§2)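 Extracts of whole anaerobic mGAM cultures were analysed for amines by LC–triple-quadrupole MS with dynamic MRM and external calibration curves, with drift corrected within batch. Four gut strains were grown at 37 °C for 27 h in 80 µL wells with compounds at 20 µM final, sweeteners at 50 µM final. Each value expresses fold change over plate DMSO controls. The average of 2 biological replicates is shown.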

[6] = system: Clostridium sporogenes DSM 1664; assay: fold change of Tryptamine concentration vs plate DMSO controls (fold change (ratio)); higher = more amine produced, active = hit call of the paper (significant change in both replicates, either direction)
In short: as §2

[7] = system: Ruminococcus gnavus DSM 108212; assay: as above
In short: as §2

Escherichia coli IAI1 [8] = assay: fold change of Putrescine concentration vs plate DMSO controls (fold change (ratio)); higher = more amine produced, active = hit call of the paper (significant change in both replicates, either direction)
In short: as §2

[9] = system: Klebsiella aerogenes DSM 30053; assay: as above
In short: as §2

Escherichia coli IAI1 [10] = assay: fold change of Cadaverine concentration vs plate DMSO controls (fold change (ratio)); higher = more amine produced, active = hit call of the paper (significant change in both replicates, either direction)
In short: as §2

[11] = system: Klebsiella aerogenes DSM 30053; assay: as above
In short: as §2

[12] = system: Ruminococcus gnavus DSM 108212; assay: fold change of 2-Phenylethylamine concentration vs plate DMSO controls (fold change (ratio)); higher = more amine produced, active = hit call of the paper (significant change in both replicates, either direction)
In short: as §2

Structure (SMILES)	growth [1]	growth (Escherichia coli IAI1 [2])	growth [3]	growth [4]	fold change of Histamine concentration [5]	fold change of Tryptamine concentration [6]	fold change of Tryptamine concentration [7]	fold change of Putrescine concentration (Escherichia coli IAI1 [8])	fold change of Putrescine concentration [9]	fold change of Cadaverine concentration (Escherichia coli IAI1 [10])	fold change of Cadaverine concentration [11]	fold change of 2-Phenylethylamine concentration [12]
Cc1cn[nH]c1 [Fomepizole] (20 µM)	0.879	0.987	0.971	1.15	1.03 (inactive)	1.03 (inactive)	1.01 (inactive)	0.999 (inactive)	0.995 (inactive)	1.02 (inactive)	0.986 (inactive)	0.988 (inactive)
Cc1cn([C@H]2C=C[C@@H](CO)O2)c(=O)[nH]c1=O [Stavudine] (20 µM)	0.967	0.807	0.99	0.994	1.04 (inactive)	0.97 (inactive)	1.01 (inactive)	0.927 (inactive)	1.04 (inactive)	1.21 (inactive)	0.991 (inactive)	1.02 (inactive)
C[C@]12C=CC(=O)C=C1CC[C@H]1[C@@H]3C[C@@H](O)[C@](O)(C(=O)CO)[C@@]3(C)C[C@H](O)[C@@]12F [Triamcinolone] (20 µM)	1.01	0.986	1.02	0.944	0.954 (inactive)	0.918 (inactive)	1.02 (inactive)	0.976 (inactive)	1.02 (inactive)	0.994 (inactive)	0.992 (inactive)	1.07 (inactive)
O=C1NCCN1c1ncc([N+](=O)[O-])s1 [Niridazole] (20 µM)	0.0129	1.09	0.756	0.0406	1.11 (inactive)	0.0363 (active)	0.0455 (active)	1.44 (inactive)	1.03 (inactive)	1.97 (active)	1.02 (inactive)	0.0533 (active)
NS(=O)(=O)c1cc(C2(O)NC(=O)c3ccccc32)ccc1Cl (centres undefined) [Chlorthalidone] (20 µM)	0.955	0.977	1	1.17	1.09 (inactive)	1 (inactive)	1.03 (inactive)	0.992 (inactive)	1.03 (inactive)	0.973 (inactive)	0.983 (inactive)	1.04 (inactive)
CCC(=O)O[C@@H]1CC(=O)O[C@H](C)C/C=C/C=C/[C@H](O)[C@H](C)C[C@H](CC=O)[C@H](O[C@@H]2O[C@H](C)[C@@H](O[C@H]3C[C@@](C)(O)[C@@H](OC(=O)CC)[C@H](C)O3)[C@H](N(C)C)[C@H]2O)[C@H]1OC [Midecamycin] (20 µM)	0.00179	0.905	0.965	0.164	0.412 (active)	0.0271 (active)	0.143 (active)	0.909 (inactive)	1.06 (inactive)	1.05 (inactive)	1.05 (inactive)	0.141 (active)
Cc1ccc2c([nH]c(=O)c3c(=O)cc(C(=O)OCCC(C)C)oc32)c1C [Repirinast] (20 µM)	1.15	1.03	0.997	1.08	1.03 (inactive)	1.08 (inactive)	0.977 (inactive)	1.01 (inactive)	1 (inactive)	1.03 (inactive)	0.998 (inactive)	0.964 (inactive)
OC[C@H]1O[C@H](O[C@H]2O[C@H](CO)[C@@H](O)[C@H](O)[C@H]2O)[C@H](O)[C@@H](O)[C@@H]1O [Trehalose dihydrate] (20 µM)	1	1.04	1.08	1.11	0.919 (inactive)	0.967 (inactive)	1.06 (inactive)	1.02 (inactive)	0.986 (inactive)	0.988 (inactive)	1 (inactive)	1.09 (inactive)
COc1ccc(OC)c(C(O)CNC(=O)CN)c1 (centres undefined) [Midodrine hydrochloride] (20 µM)	1.08	1.03	1.09	0.949	1.05 (inactive)	1.03 (inactive)	1 (inactive)	1.01 (inactive)	1 (inactive)	0.995 (inactive)	0.995 (inactive)	1 (inactive)
N[C@H]1CONC1=O [(S,-) Cycloserine] (20 µM)	0.942	0.968	0.982	0.975	0.94 (inactive)	0.954 (inactive)	0.905 (inactive)	1.02 (inactive)	1.07 (inactive)	0.959 (inactive)	1.05 (inactive)	0.81 (inactive)
Nc1ncnc2c1ncn2C1OC(COP(=O)(O)O)C(O)C1O (centres undefined) [Adenosine 5'-monophosphate monohydrate] (20 µM)	1.05	1.01	0.973	0.96	1.07 (inactive)	1.01 (inactive)	1.02 (inactive)	1.04 (inactive)	1.02 (inactive)	0.991 (inactive)	0.987 (inactive)	1.01 (inactive)
CN1CCN(c2c(F)cc3c(=O)c(C(=O)O)cn(CCF)c3c2F)CC1 [Fleroxacin] (20 µM)	0	0	0	0	0.153 (active)	0.0453 (active)	1.08 (inactive)	0.785 (inactive)	0.902 (inactive)	0.26 (active)	0.961 (inactive)	1.15 (inactive)
CN(C)CCCN1c2ccccc2[S+]([O-])c2ccc(Cl)cc21 (centres undefined) [Chlorpromazine Sulfoxide] (20 µM)	0.948	0.996	0.985	1.03	1.04 (inactive)	1.06 (inactive)	1.04 (inactive)	0.993 (inactive)	0.996 (inactive)	1.01 (inactive)	0.977 (inactive)	1.1 (inactive)
CCCCCCCCCCCCCCCC[N+](C)(C)CCN(Cc1ccc(OC)cc1)c1ncccn1 [Thonzonium bromide] (20 µM)	0.856	1.04	1.02	1	1.04 (inactive)	0.673 (active)	0.742 (active)	1.06 (inactive)	1 (inactive)	0.984 (inactive)	0.995 (inactive)	0.782 (inactive)
CCN(CC)CCOC(=O)c1ccc(N)cc1 [Procaine hydrochloride] (20 µM)	0.834	1.24	1.08	1.23	0.974 (inactive)	1.04 (inactive)	1.04 (inactive)	1.16 (inactive)	1.03 (inactive)	0.979 (inactive)	1.01 (inactive)	0.992 (inactive)
CN1CCC(=C2c3ccccc3CCc3cccnc32)CC1 [Azatadine maleate] (20 µM)	0.968	0.983	0.994	0.99	1.05 (inactive)	1.14 (inactive)	1.01 (inactive)	1.34 (inactive)	1.01 (inactive)	0.966 (inactive)	1 (inactive)	1.03 (inactive)
CC(C)[N+](C)(CCOC(=O)C1c2ccccc2Oc2ccccc21)C(C)C [Propantheline bromide] (20 µM)	1.03	0.986	1	0.994	1 (inactive)	0.971 (inactive)	0.96 (inactive)	1.02 (inactive)	0.992 (inactive)	1.01 (inactive)	0.996 (inactive)	0.963 (inactive)
CC(C)[C@H](N)C(=O)OCC(CO)OCn1cnc2c(=O)nc(N)[nH]c21 (some centres undefined) [Valganciclovir hydrochloride] (20 µM)	1.1	0.991	1.03	0.987	0.998 (inactive)	0.983 (inactive)	0.964 (inactive)	1.01 (inactive)	1.01 (inactive)	1.01 (inactive)	1.01 (inactive)	0.926 (inactive)
COCCOC(=O)C1=C(C)NC(C)=C(C(=O)OC/C=C/c2ccccc2)C1c1cccc([N+](=O)[O-])c1 (centres undefined) [Cilnidipine] (20 µM)	1.19	0.996	1.16	0.973	0.989 (inactive)	0.918 (inactive)	0.945 (inactive)	1 (inactive)	1.01 (inactive)	0.982 (inactive)	1.03 (inactive)	0.905 (inactive)
Cc1cc(C(C)(C)C)cc(C)c1CC1=NCCN1 [Xylometazoline hydrochloride] (20 µM)	0.986	1.01	1.01	1.1	0.982 (inactive)	1.01 (inactive)	1.01 (inactive)	0.986 (inactive)	0.966 (inactive)	0.968 (inactive)	1 (inactive)	0.998 (inactive)
O=[N+]([O-])c1ccc(O)c2ncccc12 [Nitroxoline] (20 µM)	1.24	0.52	0.522	0.97	0.93 (inactive)	0.897 (inactive)	0.693 (active)	0.496 (active)	0.894 (inactive)	1.49 (active)	0.948 (inactive)	0.766 (inactive)
CCOc1ccc2c(c1)C(C)=CC(C)(C)N2 [Ethoxyquin] (20 µM)	0.801	1	1.01	1.22	1.07 (inactive)	1.06 (inactive)	0.854 (inactive)	1 (inactive)	1.01 (inactive)	0.994 (inactive)	0.986 (inactive)	0.807 (inactive)
